53 compounds from PubChem BioAssay AID588511 (Johns Hopkins Ion Channel Center, 2011) can be followed below.

Molecules are shown by their SMILES. About 3,600 (1.2%) of roughly 310,000 compounds were called active.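 How the source made its calls: active means ratio plate-corrected score three or more library SD toward inhibition, starting fluorescence score within five deviations; inactive means the rest.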 What follows is part of a selection rich in actives, with near analogues and random picks from the rest.

The target in the assay is Anoctamin-1 (Mus musculus) (UniProt Q8BHY3). Briefly: blockers of mouse ANO1 Ca-activated Cl channel – cell-based, HTS, primary screen (AID 588511).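 On normalized B-score (activity score, 25-100; higher = stronger inhibition): score derived from kinetic fluorescence span divided by baseline fluorescence per well.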 As to conditions: HEK293 TMEM16A/YFP iodide influx fluorescence, ionomycin; at 10 µM.
Chain of Anoctamin-1 (Mus musculus) (Q8BHY3 whole entry, looked up): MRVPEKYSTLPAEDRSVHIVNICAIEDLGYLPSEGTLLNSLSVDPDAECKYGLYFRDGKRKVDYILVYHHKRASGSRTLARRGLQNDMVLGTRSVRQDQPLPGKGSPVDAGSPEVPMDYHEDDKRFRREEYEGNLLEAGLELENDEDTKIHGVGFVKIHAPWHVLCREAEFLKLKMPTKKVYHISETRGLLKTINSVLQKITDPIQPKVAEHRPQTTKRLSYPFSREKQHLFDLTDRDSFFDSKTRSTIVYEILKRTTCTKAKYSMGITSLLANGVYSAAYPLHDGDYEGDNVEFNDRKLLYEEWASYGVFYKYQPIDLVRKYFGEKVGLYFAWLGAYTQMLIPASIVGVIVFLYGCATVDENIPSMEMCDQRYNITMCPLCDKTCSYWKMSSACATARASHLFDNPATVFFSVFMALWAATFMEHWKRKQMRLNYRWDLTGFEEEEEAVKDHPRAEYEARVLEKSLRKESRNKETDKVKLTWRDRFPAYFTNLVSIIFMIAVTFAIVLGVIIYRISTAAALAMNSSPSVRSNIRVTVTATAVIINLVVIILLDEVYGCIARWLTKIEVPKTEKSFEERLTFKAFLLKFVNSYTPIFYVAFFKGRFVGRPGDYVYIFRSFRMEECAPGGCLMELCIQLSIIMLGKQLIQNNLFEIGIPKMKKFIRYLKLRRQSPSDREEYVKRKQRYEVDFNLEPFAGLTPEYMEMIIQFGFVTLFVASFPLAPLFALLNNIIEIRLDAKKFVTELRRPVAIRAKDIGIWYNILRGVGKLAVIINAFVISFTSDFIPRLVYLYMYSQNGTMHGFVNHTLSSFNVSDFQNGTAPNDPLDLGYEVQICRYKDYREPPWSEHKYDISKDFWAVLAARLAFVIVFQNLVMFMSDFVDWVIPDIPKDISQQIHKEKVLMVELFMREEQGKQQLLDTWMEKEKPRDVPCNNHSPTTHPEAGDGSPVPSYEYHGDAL
On to `S=C(Nc1ccc(Br)cc1Cl)NC1CCN(Cc2ccccc2)CC1`, for which the normalized B-score (activity score, 25-100; higher = stronger inhibition) result is “inactive”.

Turning to `CCCc1nc(SCC(=O)N2CCCC2)c2c(=O)n(C)c(=O)n(C)c2n1`, the normalized B-score (activity score, 25-100; higher = stronger inhibition) result was “inactive”.

With `CCc1ccccc1NC(=O)CSc1nnc(CCNC(=O)OC(C)(C)C)o1`, the normalized B-score (activity score, 25-100; higher = stronger inhibition) result was “inactive”.

Turning to `CCCOc1ccc(-c2nc(N)n[nH]2)cc1`, the normalized B-score (activity score, 25-100; higher = stronger inhibition) result is “inactive”.

Consider `C=CCn1c(SCC(=O)Nc2nc3ccccc3s2)nnc1-c1ccccc1O`, for which the normalized B-score (activity score, 25-100; higher = stronger inhibition) was 100 (active).

Consider `Cc1ccc(CNC(=O)c2ccc(CS(=O)Cc3cccc(Cl)c3)o2)cc1` (stereo not drawn), for which the normalized B-score (activity score, 25-100; higher = stronger inhibition) entry is “inactive”.

Take `O=C1CC(c2ccccc2)=NN1c1ccc([N+](=O)[O-])cc1`: the normalized B-score (activity score, 25-100; higher = stronger inhibition) is 100 (active).

In the case of `O=C(Nc1ccccc1)c1ccccc1NC(=O)C(F)(F)F`, the normalized B-score (activity score, 25-100; higher = stronger inhibition) is 100 (active).

`CCN(C(=O)Cc1nc(N)n[nH]1)C1(C(=O)Nc2ccccc2)CCCCC1`: the normalized B-score (activity score, 25-100; higher = stronger inhibition) result was “inactive”.

As to `O=C(N/N=C/c1ccc([N+](=O)[O-])o1)c1cccc(S(=O)(=O)N2CCOCC2)c1`, the normalized B-score (activity score, 25-100; higher = stronger inhibition) entry is “inactive”.

Turning to `O=C(Nc1cccc(Cl)c1Cl)c1ccccc1NC(=O)C1CC=CCC1C(=O)O` (stereo not drawn), the normalized B-score (activity score, 25-100; higher = stronger inhibition) entry is “inactive”.

On to `COc1cccc(OC)c1C(=O)Nc1c(C(=O)N2CCN(c3ccccn3)CC2)oc2ccccc12`, for which the normalized B-score (activity score, 25-100; higher = stronger inhibition) result was “inactive”.

In the case of `Cc1ccccc1OCC(=O)N(Cc1cccc(F)c1)C1CCS(=O)(=O)C1` (stereo not drawn), the normalized B-score (activity score, 25-100; higher = stronger inhibition) entry was “inactive”.

As for `Cc1ccc2c(c1)N(CC(=O)N1CCCc3ccccc31)C(=O)C(C)O2` (stereo not drawn), the normalized B-score (activity score, 25-100; higher = stronger inhibition) was 100 (active).

Consider `CCCCCCOC(=O)NCC(O)c1ccccc1` (stereo not drawn), for which the normalized B-score (activity score, 25-100; higher = stronger inhibition) result is “inactive”.

On to `CCCc1cc(=O)[nH]c(SCC(=O)c2c(N)n(CC(C)C)c(=O)n(C)c2=O)n1`, for which the normalized B-score (activity score, 25-100; higher = stronger inhibition) result is “inactive”.

Turning to `CCOC(=O)CCc1c(C)c(C#N)c2[nH]c3ccccc3n2c1=O`, the normalized B-score (activity score, 25-100; higher = stronger inhibition) entry was “inactive”.

Consider `CCOC(=O)c1cccc(NC(=O)CCc2c(C)nc3ncnn3c2C)c1`, for which the normalized B-score (activity score, 25-100; higher = stronger inhibition) result was “inactive”.

In the case of `Cc1ccc(CN(N=Nc2nonc2N)c2nonc2N)c(C)c1`, the normalized B-score (activity score, 25-100; higher = stronger inhibition) was 25 (active).

Turning to `Cc1cc(OC(=O)c2ccc(Cl)cc2)cc(=O)n1C`, the normalized B-score (activity score, 25-100; higher = stronger inhibition) result was “inactive”.

Turning to `Cc1cc(NC(=O)[C@H](C)NC(=O)c2ccco2)ccc1Br`, the normalized B-score (activity score, 25-100; higher = stronger inhibition) entry is “inactive”.

As for `O=C(Nc1cccc(-c2cscn2)c1)C1CCN(Cc2ccsc2)CC1`, the normalized B-score (activity score, 25-100; higher = stronger inhibition) result was “inactive”.

Take `CCOc1ccc2nc(NC(=O)c3cc([N+](=O)[O-])ccc3N3CCOCC3)sc2c1`: the normalized B-score (activity score, 25-100; higher = stronger inhibition) entry was “inactive”.

With `Cc1ccc(OCCCC(=O)Nc2ccc(S(=O)(=O)Nc3cc(C)nc(C)n3)cc2)cc1`, the normalized B-score (activity score, 25-100; higher = stronger inhibition) result was “inactive”.

Take `CC(C)Oc1ccc(/C=C(\NC(=O)/C=C/c2ccco2)C(=O)NCCc2nc3ccccc3[nH]2)cc1`: the normalized B-score (activity score, 25-100; higher = stronger inhibition) entry was “inactive”.

For `Cc1cc(=O)oc2cc(OCC3CC(c4ccccc4Cl)=NO3)ccc12` (stereo not drawn), the normalized B-score (activity score, 25-100; higher = stronger inhibition) result is “inactive”.

Turning to `CC(NC(=O)c1ccco1)C(=O)Nc1nc(-c2ccccn2)cs1` (stereo not drawn), the normalized B-score (activity score, 25-100; higher = stronger inhibition) is 100 (active).

Consider `Cc1c(C)c2c(OCC(=O)N[C@@H](C(=O)O)c3ccccc3)cc3c(c2oc1=O)CCC(C)(C)O3`, for which the normalized B-score (activity score, 25-100; higher = stronger inhibition) was 100 (active).

`O=C(Nc1ccnn1C1CCN(C/C=C/c2ccc(F)cc2)CC1)C1CCCC1`: the normalized B-score (activity score, 25-100; higher = stronger inhibition) result is “inactive”.

`Cc1ccc(NC(=O)C(=O)NCc2ccc(/C=N/NC(=O)c3c(C)nc4cc(C)ccn34)o2)cc1`: the normalized B-score (activity score, 25-100; higher = stronger inhibition) result was “inactive”.

Take `CCOC(=O)c1oc2ccccc2c1NC(=O)c1cccs1`: the normalized B-score (activity score, 25-100; higher = stronger inhibition) is 25 (active).

Turning to `Cc1ccc(C)c(N2CCN(C(=O)CCc3nc4ccccc4[nH]3)CC2)c1`, the normalized B-score (activity score, 25-100; higher = stronger inhibition) entry was “inactive”.

For the compound `O=C(c1ccc(=O)oc1)N1CCC(C(O)(c2ccccc2)c2ccccc2)CC1`, the normalized B-score (activity score, 25-100; higher = stronger inhibition) result is “inactive”.

As for `COc1ccc(N(CC(=O)NC2CCCCC2)C(=O)CNC(=O)c2ccco2)c(OC)c1`, the normalized B-score (activity score, 25-100; higher = stronger inhibition) result is “inactive”.

With `O=C(Nc1ccccc1)c1ccc2c(c1)OCCCO2`, the normalized B-score (activity score, 25-100; higher = stronger inhibition) result was “inactive”.

As to `Cc1ccsc1C(=O)N[C@@H](C)c1nnc2ccccn12`, the normalized B-score (activity score, 25-100; higher = stronger inhibition) entry was “inactive”.

In the case of `CC(=O)Nc1ccc(C(=O)OCC(=O)Nc2ccc([N+](=O)[O-])cc2C(F)(F)F)cc1`, the normalized B-score (activity score, 25-100; higher = stronger inhibition) entry was “inactive”.

On to `CC(=O)N(C1=C(Cl)C(=O)c2ccccc2C1=O)c1ccc(C(=O)O)cc1`, for which the normalized B-score (activity score, 25-100; higher = stronger inhibition) was 100 (active).

Take `CCN(CC)C(=O)CSC(Nc1cccc(F)c1)=C(C#N)C#N`: the normalized B-score (activity score, 25-100; higher = stronger inhibition) entry is “inactive”.

Turning to `Cc1ccc(-c2nn(C(C)(C)C)c3ncnc(N)c23)cc1`, the normalized B-score (activity score, 25-100; higher = stronger inhibition) result was “inactive”.

Turning to `Cc1ccccc1C(=O)N1CCC(C(=O)Oc2ccc(C#N)cc2)CC1`, the normalized B-score (activity score, 25-100; higher = stronger inhibition) entry was “inactive”.

In the case of `COC(=O)Cc1ccc(N(Cc2ccccc2F)S(=O)(=O)c2ccc(Br)cc2)cc1`, the normalized B-score (activity score, 25-100; higher = stronger inhibition) result is “inactive”.

With `Cc1ccccc1NC(=O)Nc1ccccc1N1CCCCC1`, the normalized B-score (activity score, 25-100; higher = stronger inhibition) result is “inactive”.

Turning to `CC(C)CC(CCc1ccccc1)OS(N)(=O)=O` (stereo not drawn), the normalized B-score (activity score, 25-100; higher = stronger inhibition) result was “inactive”.

With `CC1CCN(S(=O)(=O)c2ccc3ncn(CC(=O)N(C)C4CCCCC4)c(=O)c3c2)CC1`, the normalized B-score (activity score, 25-100; higher = stronger inhibition) entry is “inactive”.

On to `CCOC(=O)Cc1c(C)nc2c(C#N)c(C)nn2c1C`, for which the normalized B-score (activity score, 25-100; higher = stronger inhibition) result is “inactive”.

As to `Cc1cn(C2OC[C@@H](O)[C@@H]2CO)c(=O)[nH]c1=O` (stereo partly drawn), the normalized B-score (activity score, 25-100; higher = stronger inhibition) result is “inactive”.

In the case of `COc1ccnc(Oc2ccccc2)c1-c1ncn[nH]1`, the normalized B-score (activity score, 25-100; higher = stronger inhibition) result was “inactive”.

`CCOC(=O)NC(=O)/C(C#N)=C\c1ccccc1`: the normalized B-score (activity score, 25-100; higher = stronger inhibition) entry was “inactive”.

As for `C=CCOc1ccc(/C=C/C(=O)OC(C)C(=O)Nc2ccc(NC(C)=O)cc2)cc1` (stereo not drawn), the normalized B-score (activity score, 25-100; higher = stronger inhibition) entry is “inactive”.

In the case of `O=C(NCCN1CCOCC1)c1ccc2c(c1)N(Cc1ccc(Cl)cc1)CCS2`, the normalized B-score (activity score, 25-100; higher = stronger inhibition) result was “inactive”.

For the compound `CC(c1ccccn1)N(CCN(C)C)C(=S)Nc1ccccc1F` (stereo not drawn), the normalized B-score (activity score, 25-100; higher = stronger inhibition) entry was “inactive”.

For `CSc1nsc(NC(=O)Nc2ccccc2)n1`, the normalized B-score (activity score, 25-100; higher = stronger inhibition) was 100 (active).
